From PubChem BioAssay (EPA / NIEHS) come the findings set out here.

Activity calls are given as the source filed them. How the source made its calls: active means hit-call score of the fitted dose curve at least 0.9, where 1 is the maximum; inactive means score below 0.9.

Read-out in this test: solute carrier (SLCO1B1), SLCO1B1 (gene 10599)
The test can be described thus: LTEA_HepaRG_SLCO1B1: Life Technologies and Expression Analysis (LTEA) Assay for solute carrier (SLCO1B1) using HepaRG (AID 2283530). The conditions noted are these: mRNA level, 48 h; actives raise or lower the signal. The protocol: LTEA_HepaRG is a cell based, multiplexed-readout assay that uses HepaRG, a human liver cell line, with measurements taken at 48 hours after chemical dosing on a 96-well plate.LTEA_HepaRG_SLCO1B1 is one of 102 assay component(s) measured in the LTEA HepaRG cell culture assay. It is a marker of NR mediated transport.Data from the assay component LTEA_HepaRG_SLCO1B1 was analyzed into 1 endpoint. This assay endpoint, LTEA_HepaRG_SLCO1B1, was analyzed with bidirectional fitting relative to DMSO as the negative control and baseline of activity. Using a type of inducible reporter, measures of mRNA induction for gain or loss-of-signal activity can be used to understand regulation of transcription factor activity. To generalize the intended target to other relatable targets, this assay endpoint is annotated to the transporter intended target family, where the subfamily is organic anion transporter.
A total of 1060 chemcials from the ToxCast library were tested in eight-point concentration-response experiments. Cell culture and cytotoxicity assays were conducted at Thermo Fisher Scientific's Custom Services facility (Madison, WI). A single lot of human HepaRG cells (Thermo Fisher Scientific, Frederick, MD) was used for the cell culture experiments. 96-well format collagen type I coated plates of human HepaRG cells were prepared using established methods. Briefly, cryopreserved HepaRG cells were thawed, plated at a density of approximately 100,000 cells/well in HepaRG Thaw, Plate, and General Purpose media (HPRG770, Thermo Fisher Scientific), and incubated for 48 hours. 0.5% DMSO was selected as vehicle control to balance the requisite need of DMSO in HepaRG cultures to maintain differentiation (for example, baseline metabolism, proportions of hepatocytes vs. cholangiocytes), while enabling further hepatic receptor pathway activation (for example, PXR and CAR) in response to chemical exposure. 48 hours after plating, the culture medium was replaced with HepaRG Serum-Free Incudtion Media. Cells were exposed to each test chemical in duplicate and maintained in CO2 incubators for another 48 hours. Chemical plates were thawed to room temperature and 200x concentrations of treatment groups were prepared. 8-point conentration-reponse curves were made with the highest exposure at 100 uM, followed by half-log dilutions, all in 0.5% DMSO. Each test plate contained variouse controls, induction positive controls (1mM phenobarbital), cytotoxicity positive controls ([…] aflatoxin B1), vehicle controls (0.5% DMSO), and total lysis controls (0.5% DMSO). Cell morphology images were taken using an Essen IncuCyte FLR automated microscope, with six 96-well plates imaged in about 24 minutes. Images were captured and exported and JPEG files. Spent culture media was transfered to black-well plates for the LDH assay, and remaining media was sorted at -80 C for later use. Cells were treated with RLT buffer and frozen until shipped for gene expression analysis. Total RNA was isolated from the cell suspension in 75 uL of Buffer RLT (Qiagen, Germantown, MD 20874) by Quintiles/Expression Analysis (Durham, NC) using a custom isolation procedure. Total RNA from each plate well was transferred to a preamplification plate. Fluidigm's 96.96 Dynamic ArrayTM (Fluidigm, Amsterdam, the Netherlands) technology was used for gene expression analyses by quantitative reverse transcription polymerase chain reaction (qRT-PCR, performed by Quintiles/Expression Analysis, Durham, NC)89. Standard TaqManTM Assays (Applied Biosystems/ThermoFisher Scientific, Foster City, CA) were used to assess the expression of 93 genes selected based on their selectivity and sensitivity to important hepatic receptors known to be modulated by environmental chemicals; importance in human hepatocyte functionality; and hepatotoxicity. […]
For `COP(=S)(OC)SCN1C(=O)c2ccccc2C1=O`, the result was inactive.

For the compound `OCCOCCO`, the result was inactive.

For `Clc1ccc(Cl)c(Cl)c1`, the compound was called inactive.

`Clc1ccc(C(c2ccc(Cl)cc2)C(Cl)Cl)cc1`: the compound was classed as inactive.

For `CCCCC(CC)COC(=O)c1ccc(C(=O)OCC(CC)CCCC)c(C(=O)OCC(CC)CCCC)c1` (stereo not given), the result was inactive.

Consider `c1ccc2c(c1)-c1cccc3cccc-2c13`, for which the result was inactive.

As for `CS(=O)(=O)NC(=O)c1cc(Oc2ccc(C(F)(F)F)cc2Cl)ccc1[N+](=O)[O-]`, the outcome was inactive.

On to `Nc1ccc(Cc2ccc(N)cc2)cc1`, for which the outcome was inactive.

For the compound `CN(C)c1ccc(C(=O)c2ccc(N(C)C)cc2)cc1`, the call was inactive.

As for `CCCCCCCCCCCCCN1CC(C)OC(C)C1` (stereo not given), the compound was classed as inactive.

With `Cc1ccc(N)cc1`, the compound was classed as inactive.

`CNC(=O)Oc1cccc2c1OC(C)(C)C2`: the compound was called inactive.

As for `Nc1ccc(N=Nc2ccccc2)cc1`, the half-maximal activity concentration (AC50) was 11.4 µM (active).

Regarding `CCOc1cccc(C2(N3CCN(c4ccccc4)CC3)CCC(C)CC2)c1` (stereo not given), the call was inactive.

With `C[C@]12C=CC3=C4CCC(=O)C=C4CC[C@H]3[C@@H]1CC[C@@H]2O`, the concentration at half-maximal activity (AC50) is 9.92 µM (active).

With `COC(=O)Nc1nc2ccccc2[nH]1`, the result was inactive.

On to `CCCCCCCCn1sccc1=O`, for which the AC50 is 84.1 µM (active).

For the compound `CCC[CH2][Sn]([Cl])([CH2]CCC)[CH2]CCC`, the half-maximal activity concentration (AC50) is 2.3 µM (active).

Turning to `c1ccc(C2CO2)cc1` (stereo not given), the call was inactive.

Consider `Brc1ccc(Oc2ccccc2)cc1`, for which the call was inactive.

As for `C1=Cc2cccc3cccc1c23`, the compound was called inactive.

As to `c1ccc(NNc2ccccc2)cc1`, the result was inactive.

On to `O=C(O)C1C2CCC(O2)C1C(=O)O` (stereo not given), for which the AC50 was 69 µM (active).

Consider `[Cl-].[Cl-].[Hg+2]`, for which the result was inactive.

As for `CCC12COCN1COC2`, the compound was classed as inactive.

As to `O=C(Oc1ccc(Br)cc1)N1CCN2CCC1CC2`, the outcome was inactive.

Turning to `OCCCl`, the outcome was inactive.

`O=[N+]([O-])c1ccc(Oc2ccc(Cl)cc2Cl)cc1`: the call was inactive.

For the compound `CC(C)(OOC(C)(C)c1ccccc1)c1ccccc1`, the result was inactive.

Take `O=P(OCCCl)(OCCCl)OCCCl`: the call was inactive.

Turning to `Cc1ccc(N)c(N)c1`, the call was inactive.

Turning to `Clc1ccccc1Cl`, the compound was called inactive.

In the case of `Cc1ccc([N+](=O)[O-])cc1`, the result was inactive.

On to `O=[N+]([O-])C(Br)(CO)CO`, for which the outcome was inactive.

For the compound `Oc1ccc2ccc3cccc4ccc1c2c34`, the compound was classed as inactive.

Take `CCCSC(=O)N(CCC)CCC`: the compound was called inactive.

As for `CC(C)(C)C(O)(CCc1ccc(Cl)cc1)Cn1cncn1` (stereo not given), the result was inactive.

Regarding `Nc1ccc(Cl)cc1N`, the AC50 is 20.9 µM (active).

Regarding `c1ccc(N=Nc2ccccc2)cc1`, the result was inactive.

`O=C(N[C@H](c1ccccc1)[C@@H]1CN2CCC1CC2)c1c(Cl)ccc(C(F)(F)F)c1Cl`: the half-maximal activity concentration (AC50) was 73.9 µM (active).
